Laboratory results from PubChem BioAssay AID1159580 (chemical genetic matrix, 2015).
Screen size: about 5,500 compounds; about 2,000 (36%) were called active. Inconclusive results (about 18%) are left out. Cut-off read from the data, not from the text of the source: active = normalized growth mostly below about 0.91 (no sharp cut-off); inconclusive = no clear call, values can overlap the other calls; inactive = mostly above about 0.92. Some of the results follow.

Test: chemical genetic growth profiling, strain panel (AID 1159580);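 note: tested at 20 µM; growth read once vehicle control cultures reached saturation at 30 °C; 1 = growth at the plate median or of vehicle wells; lower values mean less growth of the strain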
Conditions: S. cerevisiae deletion strains, growth OD

Measured: normalized growth

COc1cc2c(cc1OC)C1C(=O)c3ccc4c(c3OC1CO2)CCC(C)(C)O4 (stereo not drawn)
inactive: locus YBR021W, strain FUR4, active compounds read low 0.985 | locus YBR229C, strain ROT2, active compounds read low 1 | locus YCL029C, strain bik1, active compounds read low 1.04 | locus YDL035C, strain GPR1, active compounds read low 1.01 | locus YDL074C, strain BRE1, active compounds read low 0.993 | locus YDL101C, strain DUN1, active compounds read low 0.997 | locus YDL185W, strain tfp1, active compounds read low 1.03 | locus YDL192W, strain arf1, active compounds read low 1.01 | locus YDR101C, strain arx1, active compounds read low 0.997 | locus YDR162C, strain NBP2, active compounds read low 1.03 | locus YDR318W, strain mcm21, active compounds read low 1.01 | locus YDR388W, active compounds read low 1 | locus YDR502C, strain sam2, active compounds read low 1.02 | locus YEL061C, strain CIN8, active compounds read low 1 | locus YER110C, active compounds read low 1.02 | locus YER155C, strain BEM2, active compounds read low 0.996 | locus YER167W, strain BCK2, active compounds read low 0.999 | locus YGL078C, strain dbp3, active compounds read low 1.03 | locus YGL086W, strain mad1, active compounds read low 1.02 | locus YGL248W, strain PDE1, active compounds read low 0.99 | locus YGR078C, strain PAC10, active compounds read low 0.996 | locus YGR135W, strain pre9, active compounds read low 1.02 | locus YGR252W, strain gcn5, active compounds read low 0.957 | locus YHR030C, strain SLT2, active compounds read low 1.01 | locus YHR079C, strain IRE1 (second series), active compounds read low 1 | locus YHR094C, strain hxt1, active compounds read low 1.02 | locus YHR129C, strain ARP1, active compounds read low 1.01 | locus YHR200W, strain rpn10, active compounds read low 1 | locus YIL066C, strain RNR3, active compounds read low 1 | locus YIL073C, strain SPO22, active compounds read low 1.02 | locus YIL125W, strain kgd1, active compounds read low 1.02 | locus YIR030C, strain dcg1, active compounds read low 1 | locus YJL095W, strain BCK1, active compounds read low 1.01 | locus YJL134W, strain LCB3, active compounds read low 0.996 | locus YJL168C, strain set2, active compounds read low 1 | locus YJL187C, strain SWE1 (second series), active compounds read low 0.999 | locus YJR043C, strain POL32, active compounds read low 1.01 | locus YKL009W, strain mrt4, active compounds read low 1.03 | locus YKL068W, active compounds read low 1 | locus YKL085W, strain MDH1 (second series), active compounds read low 1.01 | locus YKL085W, strain MDH1, active compounds read low 1.01 | locus YKR001C, strain vps1, active compounds read low 0.994 | locus YLR039C, strain RIC1, active compounds read low 1.01 | locus YLR058C, strain SHM2, active compounds read low 0.999 | locus YLR102C, strain apc9, active compounds read low 1.01 | locus YLR262C, strain YPT6, active compounds read low 1.04 | locus YLR268W, strain sec22, active compounds read low 1.02 | locus YLR330W, strain CHS5, active compounds read low 1.01 | locus YLR342W, strain FKS1 (second series), active compounds read low 1 | locus YLR371W, strain rom2, active compounds read low 1.01 | locus YLR418C, strain cdc73, active compounds read low 1 | locus YML016C, strain PPZ1, active compounds read low 1 | locus YML032C, strain rad52, active compounds read low 1.02 | locus YML124C, strain tub3, active compounds read low 1 | locus YMR078C, strain ctf18, active compounds read low 0.997 | locus YMR223W, strain ubp8, active compounds read low 0.999 | locus YMR263W, strain SAP30, active compounds read low 0.998 | locus YMR307W, strain GAS1, active compounds read low 1 | locus YNL067W, strain RPL9B, active compounds read low 0.993 | locus YNL128W, strain TEP1, active compounds read low 1.03 | locus YNL153C, strain GIM3, active compounds read low 1.02 | locus YNL233W, strain BNI4, active compounds read low 0.982 | locus YNL250W, strain rad50, active compounds read low 1.02 | locus YNL271C, strain bni1, active compounds read low 1.03 | locus YNL298W, strain CLA4, active compounds read low 1.01 | locus YNL307C, strain MCK1, active compounds read low 1 | locus YNL322C, strain KRE1, active compounds read low 1 | locus YNR052C, strain pop2, active compounds read low 1.02 | locus YOL006C, strain TOP1, active compounds read low 0.984 | locus YOL012C, strain htz1 1.01 | locus YOL147C, strain pex11, active compounds read low 1 | locus YOR061W, strain CKA2, active compounds read low 1.01 | locus YOR069W, strain VPS5, active compounds read low 1 | locus YOR136W, strain idh2, active compounds read low 1.02 | locus YOR144C, strain elg1, active compounds read low 1.01 | locus YOR184W, strain ser1, active compounds read low 1.02 | locus YOR316C, strain cot1, active compounds read low 1.01 | locus YPL241C, strain CIN2, active compounds read low 0.993 | locus YPR119W, strain clb2, active compounds read low 1.02 | locus YPR141C, strain kar3, active compounds read low 1.01 | locus YPR163C, strain tif3, active compounds read low 1.01 | locus YPR167C, strain met16, active compounds read low 1 | strain wtn01, active compounds read low 1.02
